According to PubChem BioAssay (Tox21):
Values without a mark were called inactive. Inconclusive results are not listed. Entries that show only a call come without a potency. The source made the active and inactive calls. Unless noted, calls follow the shape of the dose curve; as a rule, active = well fitted curve in the direction sought with a large enough effect in the repeat runs; inconclusive = weak or mixed curves; inactive = no such curve, though single readings can be large; an effect the other way counts as inactive or inconclusive.

Assays:
[1] = target: Thyrotropin receptor (Homo sapiens) (UniProt P16473); assay: qHTS assay to identify small molecule antagonists of the thyroid stimulating hormone receptor (TSHR) signaling pathway (AID 1259385; calls by dose curve; also: nearly all actives have a fitted effect of over 20% in size)
Method in brief: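 TSHR-HEK293 cells (800/well) plated 18 h, then compounds with Ro20-1724 and TSH at 1.5 ng/mL final, 30 min at room temperature. cAMP quantified by HTRF (cAMP-d2/anti-cAMP-cryptate, 1 h); 15 concentrations in triplicate.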

[2] = qHTS assay to identify small molecule agonists of the estrogen receptor alpha (ER-alpha) signaling pathway in the presence of an antagonist - cell viability counter screen (AID 1259386);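 also: series mostly up to about 92 µM; cells exposed to compounds for 22 h at 37 °C before the viability read; nearly all actives have a fitted effect of over 30% in size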
Method in brief: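 Viability counter screen using VM7Luc4E2 (full-length ER-alpha, four ERE-luciferase). The cells were treated with compounds alongside ICI-182,780 10.0nM for 22hr, and live-cell protease fluorescence was quantified with CellTiter-Fluor.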

[3] = target: Progesterone receptor (Homo sapiens) (UniProt P06401); assay: qHTS assay to identify small molecule agonists of the progesterone receptor (PR) signaling pathway (AID 1346784; calls by dose curve; also: nearly all actives have a fitted effect of over 30% in size)
Method in brief: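 Agonist qHTS: compounds pinned onto 3,000 PR-UAS-bla HEK 293T cells per well in charcoal-stripped serum medium, 16hr at 37C, then beta-lactamase activity measured by LiveBLAzer FRET fluorescence after 2 hours at room temperature.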

[4] = target: Progesterone receptor (Homo sapiens) (UniProt P06401); assay: qHTS assay to identify small molecule antagonists of the progesterone receptor (PR) signaling pathway (AID 1346795; active = well fitted inhibition curve with a large enough effect in the signal ratio in the repeat runs, not every such curve was filed as active; the % refers to the signal ratio)
Method in brief: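 Antagonist mode with agonist R5020 at 1 nM final and 16 hr incubation at 37C. Reporter was beta-lactamase driven by UAS in HEK293T (PR-UAS-bla), 2% charcoal-stripped serum; signal from LiveBLAzer FRET substrate, 2 hr at room temperature.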

[5] = qHTS assay to identify small molecule antagonists of the progesterone receptor (PR) signaling pathway - cell viability counter screen (AID 1346798); also: series mostly up to about 92 µM; nearly all actives have a fitted effect of over 50% in size
Method in brief: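 Cytotoxicity read as CellTiter-Glo luminescence (30 min, room temperature) in the same wells as the beta-lactamase readout. HEK293T PR-UAS-bla cells in charcoal-stripped 2% FBS received compound and R5020, then 16 h at 37C, 5% CO2.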

[6] = qHTS assay to identify small molecule agonists of the progesterone receptor (PR) signaling pathway - cell viability counter screen (AID 1346799; calls by dose curve; also: nearly all actives have a fitted effect of over 45% in size)
Method in brief: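 Cytotoxicity measured by CellTiter-Glo luminescence (30 min, RT) in the same wells as the PR beta-lactamase agonist read. Those HEK293T cells had 16 h compound treatment at 37 C in 2% charcoal-stripped FBS medium.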

[7] = qHTS assay to identify small molecule antagonists of the TGF-beta/Smad signaling pathway - cell viability counter screen (AID 1346824); also: nearly all actives have a fitted effect of over 50% in size
Method in brief: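 SBE-bla HEK 293T cells, incubated overnight, then compound plus 0.25 ng/mL TGF-beta1 (stock added) for 5 hr at 37 C. Viability was read in the same wells by CellTiter-Glo luminescence after 30 min at room temperature.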

[8] = qHTS assay to identify small molecule agonists of the TGF-beta/Smad signaling pathway - cell viability counter screen (AID 1346829); also: top concentration of the series differs between compounds; nearly all actives have a fitted effect of over 45% in size
Method in brief: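 Here the cytotoxicity of library compounds is measured in SBE-bla HEK 293T cells treated for 5 hr, using CellTiter-Glo added to wells already read for the beta-lactamase reporter.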

[9] = qHTS assay to identify small molecule agonists of the TGF-beta/Smad signaling pathway (AID 1346859; active = well fitted activation curve with a large enough effect in the signal ratio in the repeat runs, not every such curve was filed as active; the % refers to the signal ratio; also: series mostly up to about 77 µM)
Method in brief: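 Fluorescence (ex 405 nm; em 460 and 530 nm) was read 2 h after LiveBLAzer FRET substrate at RT. The preceding compound treatment of overnight-plated SBE-bla HEK293T cells lasted 5 h at 37 C.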

[10] = target: Thyrotropin-releasing hormone receptor (Homo sapiens) (UniProt P34981); assay: qHTS assay to identify small molecule antagonists of the thyrotropin-releasing hormone receptor (TRHR) signaling pathway (AID 1346877; active = well fitted inhibition curve with a large enough effect in the repeat runs, not every such curve was filed as active; also: series mostly up to about 51 µM)
Method in brief: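 Following an 18 h incubation at 37 °C and a 2 h calcium dye load, TRHR-HEK293 cells were exposed to compound (5 min, room temperature) and challenged with TRH, 1 nM final.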

[11] = Human pregnane X receptor (PXR) small molecule agonists, qHTS cell viability counter screen (AID 1346977); also: nearly all actives have a fitted effect of over 50% in size
Method in brief: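 Same-well viability read: CellTiter-Fluor added after 23 hr compound exposure, fluorescence measured 1 hr later. Cells were PXR-Luc HepG2 seeded at 2,000/well in 5% charcoal-stripped FBS medium, rested 5 hr before dosing at 37 C.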

[12] = Caspase-3/7 induction in HepG2 cells by small molecules, qHTS assay (AID 1346978); also: nearly all actives have a fitted effect of over 15% in size
Method in brief: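 Wild-type HepG2 cells, 2,000/well, settled 5 hr at 37 C and 5% CO2, then compound-treated for 17 hr; caspase-3/7 activity read by luminescent Caspase-Glo 3/7 after 30 min at room temperature.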

[13] = Caspase-3/7 induction in CHO-K1 cells by small molecules, qHTS cell viability counter screen (AID 1346979); also: nearly all actives have a fitted effect of over 35% in size
Method in brief: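 Cytotoxicity counter screen: CellTiter-Fluor added to compound-treated wild-type CHO-K1 cells at 16 h (37C, 5% CO2), fluorescence measured 1 h later; same wells as caspase-3/7 measurement.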

[14] = Caspase-3/7 induction in CHO-K1 cells by small molecules, qHTS assay (AID 1346980); also: nearly all actives have a fitted effect of over 15% in size
Method in brief: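 Wild-type CHO-K1 cells exposed to compounds for 17hr at 37 C, 5% CO2. Caspase-3/7 activity then measured by Caspase-Glo 3/7 luminescence after 30min at room temperature.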

[15] = Caspase-3/7 induction in HepG2 cells by small molecules, qHTS cell viability counter screen (AID 1346981); also: series mostly up to about 92 µM; nearly all actives have a fitted effect of over 30% in size
Method in brief: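 Viability determined by CellTiter-Fluor fluorescence in HepG2 wells also used for the luminescent Caspase-Glo 3/7 read. Compounds were present for 16 hr at 37 C, 5% CO2 before reagent addition.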

[16] = target: Nuclear receptor subfamily 1 group I member 2 (Homo sapiens) (UniProt O75469); assay: Human pregnane X receptor (PXR) small molecule agonists, qHTS assay (AID 1346982); also: nearly all actives have a fitted effect of over 35% in size; also: potency is read from the fitted curve at half-maximal effect
Method in brief: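 Compound-induced hPXR transactivation of a CYP3A4 luciferase reporter was scored in HepG2 PXR-Luc cells over 24 hr at 37 C, 5% CO2, by luminescence.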

[17] = target: Thyrotropin-releasing hormone receptor (Homo sapiens) (UniProt P34981); assay: qHTS assay to identify small molecule agonists of the thyrotropin-releasing hormone receptor (TRHR) signaling pathway (AID 1346891; calls by dose curve; also: series mostly up to about 58 µM)
Method in brief: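 Agonist-mode intracellular calcium readout: kinetic fluorescence over 3 min at 1 s intervals after compound addition to TRHR-HEK293 cells (18 h seeded, 2 h dye-loaded at 37 C). Fifteen concentrations, triplicates.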

[18] = target: Nuclear receptor subfamily 1 group I member 2 (Homo sapiens) (UniProt O75469); assay: CYP3A4 induction through human pregnane X receptor (PXR) by small molecules, qHTS assay (AID 1346984); also: nearly all actives have a fitted effect of over 40% in size
Method in brief: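 Readings come from a luciferase reporter: DPX-2 cells, which are HepG2 cotransfected with PXR and a CYP3A4-promoter construct, were exposed to test compounds for 24 h at 37C before One-Glo detection.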

[19] = target: Nuclear receptor subfamily 1 group I member 2 (Homo sapiens) (UniProt O75469); assay: Human pregnane X receptor (PXR) activation by small molecules, qHTS assay (AID 1346985); also: nearly all actives have a fitted effect of over 40% in size
Method in brief: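 DPX-2 cells (HepG2 co-transfected with a PXR response element and a CYP3A4-promoter luciferase construct) were seeded at 2,000 per well, rested 5 hr at 37C, then exposed to DMSO-dissolved compounds for 24 hr. Activation was read as luciferase luminescence.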

Thyrotropin receptor (Homo sapiens), sequence (P16473 whole entry, looked up): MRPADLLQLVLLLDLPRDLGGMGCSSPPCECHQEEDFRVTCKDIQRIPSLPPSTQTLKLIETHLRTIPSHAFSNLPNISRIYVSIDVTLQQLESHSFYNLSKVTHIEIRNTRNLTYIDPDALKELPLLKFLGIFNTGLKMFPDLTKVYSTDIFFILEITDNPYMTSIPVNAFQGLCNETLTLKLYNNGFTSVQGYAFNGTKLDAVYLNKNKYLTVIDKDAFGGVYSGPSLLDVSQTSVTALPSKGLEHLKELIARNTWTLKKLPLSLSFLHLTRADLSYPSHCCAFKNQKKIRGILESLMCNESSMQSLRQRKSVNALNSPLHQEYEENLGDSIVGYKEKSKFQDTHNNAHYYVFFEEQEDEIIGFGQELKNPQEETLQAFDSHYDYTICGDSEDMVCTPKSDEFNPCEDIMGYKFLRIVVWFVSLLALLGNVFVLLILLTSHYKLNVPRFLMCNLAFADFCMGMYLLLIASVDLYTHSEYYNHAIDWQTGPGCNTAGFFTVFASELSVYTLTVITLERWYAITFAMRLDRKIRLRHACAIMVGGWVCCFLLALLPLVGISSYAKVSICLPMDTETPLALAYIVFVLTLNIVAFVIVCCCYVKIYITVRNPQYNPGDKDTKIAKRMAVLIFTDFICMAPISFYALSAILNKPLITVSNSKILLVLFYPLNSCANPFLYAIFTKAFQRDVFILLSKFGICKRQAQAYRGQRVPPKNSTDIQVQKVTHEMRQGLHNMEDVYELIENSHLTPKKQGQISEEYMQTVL
Thyrotropin-releasing hormone receptor (Homo sapiens), sequence (P34981 whole entry, looked up): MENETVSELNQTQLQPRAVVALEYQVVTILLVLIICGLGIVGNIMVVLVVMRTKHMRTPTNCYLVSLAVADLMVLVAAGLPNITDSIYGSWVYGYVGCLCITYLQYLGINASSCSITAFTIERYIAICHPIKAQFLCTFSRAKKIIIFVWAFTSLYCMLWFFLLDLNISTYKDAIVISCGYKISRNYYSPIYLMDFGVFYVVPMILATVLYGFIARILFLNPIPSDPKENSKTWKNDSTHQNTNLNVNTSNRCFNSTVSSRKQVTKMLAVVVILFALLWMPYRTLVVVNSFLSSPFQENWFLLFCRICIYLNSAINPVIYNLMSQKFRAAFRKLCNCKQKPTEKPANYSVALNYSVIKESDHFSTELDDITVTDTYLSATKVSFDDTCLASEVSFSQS
Nuclear receptor subfamily 1 group I member 2 (Homo sapiens), sequence (O75469 whole entry, looked up): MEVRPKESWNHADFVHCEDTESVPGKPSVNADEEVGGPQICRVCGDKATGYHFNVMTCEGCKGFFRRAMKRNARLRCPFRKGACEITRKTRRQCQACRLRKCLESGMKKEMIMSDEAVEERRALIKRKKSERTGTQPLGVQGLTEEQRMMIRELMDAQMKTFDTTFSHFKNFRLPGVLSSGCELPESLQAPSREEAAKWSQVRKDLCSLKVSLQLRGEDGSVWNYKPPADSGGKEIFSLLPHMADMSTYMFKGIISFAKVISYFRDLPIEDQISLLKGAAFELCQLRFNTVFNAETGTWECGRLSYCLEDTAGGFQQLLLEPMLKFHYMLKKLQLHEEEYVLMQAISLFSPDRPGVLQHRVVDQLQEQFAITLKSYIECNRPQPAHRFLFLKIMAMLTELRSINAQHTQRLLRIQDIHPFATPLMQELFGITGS
Progesterone receptor (Homo sapiens), sequence (P06401 whole entry, looked up): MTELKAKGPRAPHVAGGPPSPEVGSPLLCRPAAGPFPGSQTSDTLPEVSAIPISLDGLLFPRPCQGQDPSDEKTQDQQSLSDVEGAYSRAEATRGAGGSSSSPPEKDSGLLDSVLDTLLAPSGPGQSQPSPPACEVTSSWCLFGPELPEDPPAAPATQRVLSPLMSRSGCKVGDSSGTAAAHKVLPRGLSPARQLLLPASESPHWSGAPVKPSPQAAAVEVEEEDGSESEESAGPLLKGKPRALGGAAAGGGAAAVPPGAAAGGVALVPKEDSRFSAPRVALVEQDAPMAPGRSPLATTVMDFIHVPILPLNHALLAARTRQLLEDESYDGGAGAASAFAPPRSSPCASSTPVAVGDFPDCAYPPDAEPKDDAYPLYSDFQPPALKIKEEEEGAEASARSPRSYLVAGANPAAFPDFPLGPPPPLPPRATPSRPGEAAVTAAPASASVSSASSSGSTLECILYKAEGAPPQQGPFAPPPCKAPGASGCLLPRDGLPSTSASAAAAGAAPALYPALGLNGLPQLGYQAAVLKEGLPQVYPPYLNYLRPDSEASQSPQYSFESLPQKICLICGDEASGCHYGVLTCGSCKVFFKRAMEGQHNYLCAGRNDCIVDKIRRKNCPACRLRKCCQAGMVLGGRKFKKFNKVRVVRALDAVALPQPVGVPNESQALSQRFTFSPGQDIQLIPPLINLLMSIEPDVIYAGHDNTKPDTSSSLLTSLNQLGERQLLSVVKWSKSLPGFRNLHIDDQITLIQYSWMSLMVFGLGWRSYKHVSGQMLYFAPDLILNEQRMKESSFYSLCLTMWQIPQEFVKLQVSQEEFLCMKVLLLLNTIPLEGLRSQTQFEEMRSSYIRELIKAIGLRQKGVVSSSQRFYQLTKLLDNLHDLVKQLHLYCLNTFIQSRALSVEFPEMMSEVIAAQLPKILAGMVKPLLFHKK

SMILES	Potency [1]	Potency [2]	Potency [3]	Potency [4]	Potency [5]	Potency [6]	Potency [7]	outcome [8]	outcome [9]	outcome [10]	Potency [11]	Potency [12]	Potency [13]	outcome [14]	Potency [15]	Potency [16]	outcome [17]	Potency [18]	Potency [19]
NC(=O)COCCN1CCN(C(c2ccccc2)c2ccc(Cl)cc2)CC1 (stereo not drawn)	inactive	inactive	inactive	inactive	inactive	inactive	inactive	inactive	inactive	inactive	inactive	inactive	inactive	inactive	inactive	inactive			
COC(=O)CCSCCC(=O)OC	inactive	inactive	inactive	inactive	inactive	inactive	inactive	inactive	inactive	inactive	inactive	inactive	inactive	inactive	inactive	inactive			
CCO[Si](CCC1CCC2OC2C1)(OCC)OCC (stereo not drawn)	inactive	inactive	inactive	inactive	inactive	inactive	inactive	inactive	inactive	inactive	inactive	inactive	inactive	inactive	inactive	inactive	inactive		
CC(C)NCCCC1(C(N)=O)c2ccccc2-c2ccccc21	inactive	inactive	inactive	inactive	inactive	inactive	inactive	inactive	inactive	inactive	inactive	inactive	inactive	inactive	inactive	23.7 µM (active)	inactive		
CC(=O)N(CC(O)CO)c1c(I)c(C(=O)NCCO)c(I)c(C(=O)NCC(O)CO)c1I (stereo not drawn)	inactive	inactive	inactive	inactive	inactive	inactive	inactive	inactive	inactive	inactive	inactive	inactive	inactive	inactive	inactive	inactive	inactive		
CN1CC(=O)NC1=N	inactive	inactive	inactive	inactive	inactive	inactive	inactive	inactive	inactive	inactive	inactive	inactive	inactive	inactive	inactive	inactive	inactive	inactive	inactive
C=CCOCC(CC)(CO)COCC=C	inactive	inactive	inactive	inactive	inactive	inactive	inactive	inactive	inactive	inactive	inactive	inactive	inactive		inactive	inactive	inactive		
